In the library only some 2.5% were active in any assay of this set; here they are far more common.
NTMT1 inhibitor: Primary qHTS for Inhibitors of N-terminal methyltransferase 1 (NTMT1): MTaseGlo Assay; N-terminal Xaa-Pro-Lys N-methyltransferase 1 (Homo sapiens), Q9BV86; NTMT1 MTase-Glo SAH luminescence, purified enzyme; Potency, µM (doses to about 114 µM), for the others: at the top dose activity change, negative = inhibition, actives largely listed as inhibitors; actives 2.5% (n = 59,000); AID 1645870, 2021;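 note: potency is the fitted concentration of half-maximal effect; plate controls were DMSO vehicle for no effect and no enzyme for full effect; nearly all actives have a fitted effect of over 65% in size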
Target sequence (Q9BV86 whole entry, looked up): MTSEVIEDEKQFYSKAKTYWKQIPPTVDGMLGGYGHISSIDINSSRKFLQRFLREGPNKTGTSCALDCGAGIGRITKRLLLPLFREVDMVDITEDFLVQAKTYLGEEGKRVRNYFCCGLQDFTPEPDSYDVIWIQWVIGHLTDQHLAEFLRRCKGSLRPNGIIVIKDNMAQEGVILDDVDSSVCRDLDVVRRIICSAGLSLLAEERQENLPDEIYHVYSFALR
FH mod: Identification of activators of human fumarate hydratase by quantitative high-throughput screening; Fumarate hydratase, mitochondrial (Homo sapiens), P07954; FH coupled MDH/diaphorase resazurin fluorescence, 15 min; Potency, µM (top dose mostly 79.9 µM), for the others: top-dose activity change, negative = inhibition, most hits filed as inhibitors; actives 0.22% (n = 54,000); AID 1347055, 2019; note: potency is the fitted concentration of half-maximal effect; % is set by controls: 0 for no effect and ±100 for the full control effect; the screen sought activators but most active calls are inhibition curves; nearly all actives have a fitted effect of over 45% in size
GALK inhibitor: qHTS Assay for Inhibitors of Human Galactokinase (GALK): NCGC Sytravon Library Screen; Potency, µM (series often up to 57.5 µM), inactives show at the highest dose activity, negative = inhibition, actives largely listed as inhibitors; 44,000 tested, under 10 active; P51570; recombinant GALK, Kinase-Glo ATP luminescence, 1 h;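 note: plate controls were full GALK reaction for no effect and reaction lacking GALK for full effect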
Target sequence (P51570 whole entry, looked up): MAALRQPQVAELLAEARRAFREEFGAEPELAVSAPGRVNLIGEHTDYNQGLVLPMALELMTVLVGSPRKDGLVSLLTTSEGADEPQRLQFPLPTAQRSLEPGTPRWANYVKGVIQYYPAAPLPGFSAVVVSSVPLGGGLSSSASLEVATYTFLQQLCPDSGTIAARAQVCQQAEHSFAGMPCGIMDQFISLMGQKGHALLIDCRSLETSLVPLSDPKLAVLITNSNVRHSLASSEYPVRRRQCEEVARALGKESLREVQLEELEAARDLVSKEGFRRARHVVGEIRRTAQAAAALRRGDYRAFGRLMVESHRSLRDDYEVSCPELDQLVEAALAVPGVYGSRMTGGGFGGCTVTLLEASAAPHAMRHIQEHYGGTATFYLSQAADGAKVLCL
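Reactions with and without enzyme served as controls. GALK at 5 nM phosphorylates 100 uM galactose using 35 uM ATP (HEPES pH 8.0, Mg2+) for 1 h at RT, with luminescence read 10 min after adding Kinase-Glo Plus.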
HTT prom inh: Primary qHTS for Identification of Small Molecule Inhibitors of Huntingtin Promoter Activity. Potency, µM (titrated, usually from 57.5 µM), without a hit: top-dose activity change, negative = inhibition, usual class: inhibitors. actives 0.93% (n = 48,000). HEK293 HTT promoter firefly luciferase reporter, 24 h; note: potency is the fitted concentration of half-maximal effect; nearly all actives have a fitted effect of over 50% in size
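HEK293 luciferase promoter-reporter cells (2,500/well) plated 24 h, then compounds added at up to 57.5 uM final for 24 h at 37 °C. Firefly luminescence by Dual-Glo, normalized to vehicle (0%) and zero RLU (-100%).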
HTT-AS act: Primary qHTS for Identification of Small Molecule Activators of Huntingtin-Antisense Promoter Activity | HEK293 HTT-AS promoter firefly luciferase reporter, 24 h; response scale: percent change from vehicle, -100% = no light | Potency, µM (top dose mostly 57.5 µM), inactives show at the top dose activity change, positive = activation, most hits filed as activators | actives 0.24% (n = 48,000) | AID 1508624, 2021; note: potency is the fitted concentration of half-maximal effect; nearly all actives have a fitted effect of over 55% in size
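HEK293 Fluc reporter, 2,500 cells/well, 24 h pre-culture; cpds up to 57.5 uM final, 24 h 37 degrees C; Dual-Glo, 10 min RT; normalized vehicle = 0%, zero RLU = -100%.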
CLK4 KinaseGlo: Confirmation Assay for Inhibitors of CDC-like Kinase 4 (Kinase-Glo Assay): SAR round 2. shares compounds with NTMT1 inhibitor. recombinant Clk4, Kinase-Glo ATP luminescence, 4.5 h. Potency, µM (series often up to 76.9 µM), for inactives: at the top dose activity, negative = inhibition, actives largely listed as inhibitors. actives 90% (n = 90). AID 493204, 2011
Sfp PPTase inh: qHTS Assay for Inhibitos of Bacillus subtilis Sfp phosphopantetheinyl transferase (PPTase): Chemistry Optimization Followup. actives 78% (n = 230). purified Sfp PPTase enzyme activity, qHTS. Potency, µM (series often up to 114 µM), for inactives: top-dose activity change, negative = inhibition, most hits filed as inhibitors. AID 540350, 2011. shares compounds with NTMT1 inhibitor
HM489 growth: qHTS for Inhibitos of Bacillus subtilis Sfp phosphopantetheinyl transferase (PPTase): Chemistry Optimization Followup in B. Subtilis HM489. AID 540353, 2011. shares compounds with NTMT1 inhibitor. B. subtilis HM489 (acpS-) growth, BacTiter-Glo, 5 h. Potency, µM (series often up to 114 µM), for inactives: top-dose activity change, negative = inhibition, most hits filed as inhibitors. actives 50% (n = 220)
Sfp gel opt: Gel-Based Assay for Inhibitos of Bacillus subtilis Sfp phosphopantetheinyl transferase (PPTase): Chemistry Optimization Followup | Potency, µM (top dose mostly 250 µM), for the others: at the highest dose activity change, negative = inhibition, hits mostly inhibitors | actives 54% (n = 220) | shares compounds with NTMT1 inhibitor | purified Sfp PPTase, gel-based product detection
Sfp inh SAR2: qHTS Assay for Inhibitors of Bacillus subtilis Sfp phosphopantetheinyl transferase (PPTase): SAR Round 2 | actives 87% (n = 230) | Potency, µM (series often up to 57.1 µM), for the others: at the top dose activity change, negative = inhibition, actives largely listed as inhibitors | AID 602370, 2012 | purified Sfp enzyme, PPTase activity, qHTS | shares compounds with NTMT1 inhibitor
HSD17B4 counter: Extended Characterization of HPGD Inhibitors: Counterscreen Against HSD17b4; shares compounds with NTMT1 inhibitor; purified HSD17B4, estradiol/NAD+, NADH fluorescence; actives 10% (n = 230); AID 743187, 2013; Potency, µM (doses to about 57.1 µM), without a hit: top-dose activity change, negative = inhibition, hits mostly inhibitors
ALDH1A1 inh: Extended Characterization of HPGD Inhibitors: Counterscreen Against ALDH1A1. shares compounds with NTMT1 inhibitor. recombinant ALDH1A1, NADH fluorescence, propionaldehyde/NAD+. Potency, µM (titrated, usually from 57.1 µM), without a hit: top-dose activity change, negative = inhibition, hits mostly inhibitors. actives 93% (n = 230)
NNMT counter: Counterscreen qHTS for Inhibitors of N-terminal methyltransferase 1 (NTMT1): NNMT MTaseGlo assay; shares compounds with NTMT1 inhibitor; NNMT MTase-Glo luminescence, SAH detection; Potency, µM (highest dose often 57.1 µM), for inactives: top-dose activity, negative = inhibition, actives largely listed as inhibitors; actives 10% (n = 120)
The depositor's hits bear a star; ? = inconclusive; / = no result shown; ! = not confirmed by another sample; [ ] = another dose, or the depositor's remark. Calls come from the whole dose curve; as a rule, active = well fitted curve in the direction sought with a large enough effect; inconclusive = small, poorly fitted or top-dose-only effect, or another doubt; inactive = no such curve, though single readings can be large; an effect the other way counts as inactive or inconclusive.

SMILES | NTMT1 inhibitor | FH mod | GALK inhibitor | HTT prom inh | HTT-AS act | NNMT counter | others
COc1c(C)c(C(=O)c2ccc(N)c(C(=O)O)c2)n2ccccc12 | -12%[57.5 µM] | -23% | / | / | / | -12%
Cc1ccc2nc3sc(C(=O)N4CCN(C5CCN(C)CC5)CC4)cc3cc2c1 | 3% | / | / | / | / | /
Cc1cnc(-c2ccccc2CO)nc1NCC1CCN(c2cccnc2)CC1 | 8% | / | / | / | / | /
O=Cc1ccc(-c2ccc3ncnc(NCc4cccs4)c3c2)o1 | ? | / | / | / | / | / | CLK4 KinaseGlo=26µM*
COc1ccc(NC(=O)c2cnn3c(C)cc(C)nc23)cc1 | 3% | / | / | / | / | /
CCCCC[C@H](O)C=C[C@H]1[C@H](O)CC(=O)[C@H]1CCCCCCC(=O)O | -16%[57.5 µM] | 9%[53.3 µM] | / | -6% | ? | /
Cc1cccc(C(=O)Nc2c(C(=O)NCc3ccc(Cl)cc3)sc3nc(C)cc(C)c23)c1 | 11% | -3% | 0% | ? | -50% | /
Cc1cc(C)cc(NC(=O)Cn2c(=O)oc3cc(S(=O)(=O)N4CCCC4)ccc32)c1 | 1% | -14% | -3% | ? | -33% | /
CC(=O)c1ccc(N2CCN(C(=O)c3cc4ccc5cccnc5c4[nH]3)CC2)cc1 | 10% | -10% | 2% | 0% | -11% | /
CCCC1(CCC)CCC2(CCN(CCCN(CC)CC)C2)CC1 | 22µM* | 0% | / | / | / | -15%
CCOc1ccc(C(=O)Nc2ccc(-c3nc4ccccc4[nH]3)cc2)cc1 | -1% | / | / | / | / | /
COc1cccc(-n2c(-c3ccco3)nc3c(cnn3-c3ccc(Cl)cc3)c2=O)c1 | 5% | -18% | 9% | ? | -32% | /
CC#C[C@@H](CC(=O)O)c1ccc(OCc2cccc(-c3ccc(C(F)(F)F)cc3)c2)cc1 | 22µM* | ? | / | / | / | ?
CN(C)CCCN1CCCN(C(=O)c2cccc(-c3cc(O)c4ncccc4c3)c2)C1 | 15% | / | / | / | / | /
OCc1ccc(-c2ccc(-c3ccc(CO)s3)o2)s1 | ? | 1%[53.3 µM] | / | -1% | -9% | -28%[28.6 µM]
FC(F)(F)c1ccccc1-c1nc(NCc2ccc(Cl)c(Cl)c2)c2ccccc2n1 | 23% | / | / | / | / | /
Cc1cc(C)c2c(N)c(C(=O)NCc3ccc(Cl)cc3)sc2n1 | -10%[57.5 µM] | -7% | / | / | / | -8%
CN(C)C(=O)Nc1cc(-c2ccccc2)ccc1N(C)C | -3%[57.5 µM] | -3% | / | / | / | -8%
CCOc1ccc(CCNC(=O)CCc2c(C)nc3c(-c4ccccc4)c(C)nn3c2C)cc1OCC | 3% | 0% | 7% | -5% | 0% | /
Cn1sc(=O)n(Cc2ccccc2)c1=O | 7.9µM* | 9% | / | / | / | 1.6µM*
Cc1cc(C)nc(NC(=S)N2CCN(Cc3c(F)cccc3Cl)CC2)c1 | -19%[57.5 µM] | / | / | / | / | / | Sfp PPTase inh=8.3µM*;HM489 growth=-23%;Sfp gel opt=-42%;Sfp inh SAR2=?;HSD17B4 counter=-12%;ALDH1A1 inh=11µM*
COc1ccc(Cl)cc1NC(=O)CSc1nnc(C)n2c1cc1sccc12 | -8% | -5% | 1% | 2% | -2% | /
COc1cc(OC)c(/C=C2\C(=O)Nc3ccccc32)c(OC)c1 | -3% | -5% | / | / | / | /
COc1ccc(CN2C(=O)c3ccccc3NC2c2ccc(OC)c(COc3c(C)cc(NC(C)=O)cc3C)c2)cc1 (stereo unspecified) | 0% | / | / | / | / | /
COc1ccc(NC(=S)N2CCN(c3cccc(C(F)(F)F)c3)CC2)nc1 | ? | / | / | / | / | / | Sfp PPTase inh=?;HM489 growth=7%;Sfp gel opt=-64%;Sfp inh SAR2=?;HSD17B4 counter=-15%;ALDH1A1 inh=3.4µM*
Cc1[nH]c2ccc(F)cc2c1-c1nc2c3cccnc3c3ncccc3c2[nH]1 | 44%[57.5 µM] | 17% | / | / | / | /
Cc1sc2c(c1C)c(=O)n(Cc1ccccc1)c(=O)n2Cc1ccc(F)cc1 | -4% | 10% | 2% | -3% | 5% | /
